This is an account of results in PubChem BioAssay (NCI).

Assay [1] can be described thus: NCI Yeast Anticancer Drug Screen. Data for the rad50 strain (AID 155).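 Note: 0% = growth of vehicle-only cultures of the same strain.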 Particulars: S. cerevisiae rad50 strain growth inhibition, hits give high values. A digest of the protocol: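 Cells are treated with compound, grown, and their growth is then scored against vehicle-only cultures of the same repair-deficient yeast strain.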
The nature of assay [2]: NCI Yeast Anticancer Drug Screen. Data for the mec2-1 strain (AID 157). Particulars: S. cerevisiae mec2-1 strain, hits give high values. A digest of the protocol:
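mec2-1 yeast strain, carrying an alteration in DNA damage repair or cell cycle control, was exposed to compounds; growth inhibition was measured relative to vehicle-treated controls.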

The nature of assay [3]: NCI Yeast Anticancer Drug Screen. Data for the sgs1 mgt1 strain (AID 161).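 Note: 0% = growth of cultures given vehicle only.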 Particulars: S. cerevisiae sgs1 mgt1 strain, hits give high values. A digest of the protocol:
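Compounds are added to genetically altered yeast, and growth is compared with cultures given vehicle alone to give percent inhibition.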

Assay [4] can be described thus: NCI Yeast Anticancer Drug Screen. Data for the cln2 rad14 strain (AID 165).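 Note: 0% = growth equal to vehicle treated cultures.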 The note with it: S. cerevisiae cln2 rad14 strain, hits give high values. A digest of the protocol:
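Yeast carrying cln2 and rad14 alterations (cell cycle control and DNA damage repair) were exposed to compounds. Growth inhibition was measured against vehicle-treated controls.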

Assay [5] is described as follows: NCI Yeast Anticancer Drug Screen. Data for the bub3 strain (AID 167). The note with it: S. cerevisiae bub3 mutant strain, hits give high values. The essentials: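 Part of a panel of yeast mutants defective in DNA damage repair or cell cycle regulation. Each strain is grown with compound, and inhibition is calculated relative to solvent-treated cultures.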
Assay [6] in a line: NCI Yeast Anticancer Drug Screen. Data for the mlh1 rad18 strain (AID 175). Particulars: S. cerevisiae mlh1 rad18 strain growth inhibition, hits give high values. A digest of the protocol:
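Growth inhibition of the yeast strain was measured after compound exposure and expressed relative to vehicle-treated controls. The strain carries defined defects in DNA damage repair.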

The mark [7] stands for this setting: at 5.0 µM (retest, dose inferred, filed as 0.5).
The mark [8] stands for this setting: at 50.0 µM (retest, dose inferred, filed as 5.0).

Compounds without any hit were thinned out: in the full panel of roughly 79,000, 15% have a hit. Values without a mark were called inactive. The source made the active and inactive calls. Cut-off read from the data, not from the text of the source: active = growth inhibition above about 70%; inactive = the rest.

Turning to `C[C@]12CC[C@@H]3c4ccc(O)cc4CC[C@H]3[C@@H]1CC[C@@H]2NCCCCCCO`, the growth inhibition in assay [1] (setting [7]) was 21%; in assay [1] (setting [8]), 25%; in assay [1] (at 50.0 µM), 14.6%; in assay [2] (setting [7]), 18%; in assay [2] (setting [8]), 19%; in assay [2] (at 50.0 µM), 48.6%. Also, the growth inhibition in assay [3] (setting [7]) was 18%; in assay [3] (setting [8]), 38%; in assay [3] (at 50.0 µM) it was 34.4%; in assay [4] (setting [7]), 26%; in assay [4] (setting [8]) it was 31%; in assay [4] (at 50.0 µM) it was -13.2%. For the same compound, the growth inhibition in assay [5] (setting [7]) was 15%; in assay [5] (setting [8]), 34%; in assay [5] (at 50.0 µM) it was -6.1%; in assay [6] (setting [7]), 21%; in assay [6] (setting [8]), 37%; in assay [6] (at 50.0 µM), -3.2%.

Regarding `CCCCn1cnc2c(SCc3ccccc3[N+](=O)[O-])nc(N)nc21`, the growth inhibition in assay [1] (setting [7]) is 1%; in assay [1] (setting [8]), -2%; in assay [1] (at 50.0 µM) it was 94.9% (active); in assay [2] (setting [7]), -2%; in assay [2] (setting [8]), 1%; in assay [2] (at 50.0 µM), 98.2% (active). Further, the growth inhibition is 1% in assay [3] (setting [7]); 2% in assay [3] (setting [8]); 96.9% (active) in assay [3] (at 50.0 µM); -15% in assay [4] (setting [7]); -27% in assay [4] (setting [8]); 90.4% (active) in assay [4] (at 50.0 µM). The growth inhibition in assay [5] (setting [7]) is 1%; in assay [5] (setting [8]) it was 30%; in assay [5] (at 50.0 µM), 98.7% (active); in assay [6] (setting [7]) it was 3%; in assay [6] (setting [8]), 3%; in assay [6] (at 50.0 µM), 96.7% (active).

Take `COc1ccc(-c2cn(-c3ccccc3)c3ncnc(N)c23)cc1`: the growth inhibition in assay [1] (setting [7]) is 5%; in assay [1] (setting [8]), 18%; in assay [1] (at 50.0 µM), 24.1%; in assay [2] (setting [7]), 5%; in assay [2] (setting [8]) it was 23%; in assay [2] (at 50.0 µM), 11.8%. For the same compound, the growth inhibition in assay [3] (setting [7]) was 10%; in assay [3] (setting [8]), 52%; in assay [3] (at 50.0 µM), 79.5% (active); in assay [4] (setting [7]) it was 1%; in assay [4] (setting [8]), 0%; in assay [4] (at 50.0 µM) it was 33.8%. For the same compound, the growth inhibition was 2% in assay [5] (setting [7]); 9% in assay [5] (setting [8]); -15.4% in assay [5] (at 50.0 µM); -2% in assay [6] (setting [7]); 14% in assay [6] (setting [8]); 17.6% in assay [6] (at 50.0 µM).

As for `O=[N+]([O-])c1ccccc1NCCO`, the growth inhibition in assay [1] (setting [7]) is 1%; in assay [1] (setting [8]) it was -2%; in assay [1] (at 50.0 µM), -10.2%; in assay [2] (setting [7]) it was 3%; in assay [2] (setting [8]) it was 0%; in assay [2] (at 50.0 µM) it was -5.65%. Also, the growth inhibition in assay [3] (setting [7]) was -2%; in assay [3] (setting [8]) it was -12%; in assay [3] (at 50.0 µM) it was -0.15%; in assay [4] (setting [7]), 2%; in assay [4] (setting [8]) it was 4%; in assay [4] (at 50.0 µM) it was 28.8%. Moreover, the growth inhibition is 3% in assay [5] (setting [7]); 2% in assay [5] (setting [8]); -14.2% in assay [5] (at 50.0 µM); 2% in assay [6] (setting [7]); 3% in assay [6] (setting [8]); -24.9% in assay [6] (at 50.0 µM).

Regarding `Cc1ccc(S(=O)(=O)N/N=c2\c(C)c(C3=NS(=O)(=O)c4cc(S(N)(=O)=O)c(Cl)cc4N3)oc3c(Cl)cc(Cl)cc23)cc1`, the growth inhibition in assay [1] (setting [7]) is 40%; in assay [1] (setting [8]), 63%; in assay [1] (at 50.0 µM) it was 77.9% (active); in assay [2] (setting [7]), 32%; in assay [2] (setting [8]) it was 55%; in assay [2] (at 50.0 µM) it was 47%. The growth inhibition in assay [3] (setting [7]) was 28%; in assay [3] (setting [8]), 59%; in assay [3] (at 50.0 µM), 56.5%; in assay [4] (setting [7]), 33%; in assay [4] (setting [8]) it was 60%; in assay [4] (at 50.0 µM) it was 65.9%. Also, the growth inhibition is 33% in assay [5] (setting [7]); 73% (active) in assay [5] (setting [8]); 60.5% in assay [5] (at 50.0 µM); 44% in assay [6] (setting [7]); 69% in assay [6] (setting [8]); 59.2% in assay [6] (at 50.0 µM).

On to `O=[N+]([O-])c1ccc2c(c1)Cc1cc(Cl)ccc1-2`, for which the growth inhibition is 7% in assay [1] (setting [7]); 6% in assay [1] (setting [8]); 14.1% in assay [1] (at 50.0 µM); 2% in assay [2] (setting [7]); 5% in assay [2] (setting [8]); -13.9% in assay [2] (at 50.0 µM). Moreover, the growth inhibition was 1% in assay [3] (setting [7]); -2% in assay [3] (setting [8]); -11.4% in assay [3] (at 50.0 µM); -5% in assay [4] (setting [7]); 3% in assay [4] (setting [8]); 81.4% (active) in assay [4] (at 50.0 µM). The growth inhibition in assay [5] (setting [7]) is 4%; in assay [5] (setting [8]) it was 7%; in assay [5] (at 50.0 µM), -14.3%; in assay [6] (setting [7]), 6%; in assay [6] (setting [8]), 5%; in assay [6] (at 50.0 µM) it was 46.1%.

As for `CC(c1ccccc1)c1cc(C(C)(C)C)ccc1O` (configuration not stated), the growth inhibition is -4% in assay [1] (setting [7]); 99% (active) in assay [1] (setting [8]); 99.6% (active) in assay [1] (at 50.0 µM); -25% in assay [2] (setting [7]); 100% (active) in assay [2] (setting [8]); 99.8% (active) in assay [2] (at 50.0 µM). The growth inhibition is -2% in assay [3] (setting [7]); 71% (active) in assay [3] (setting [8]); 99.7% (active) in assay [3] (at 50.0 µM); -12% in assay [4] (setting [7]); 100% (active) in assay [4] (setting [8]); 99.3% (active) in assay [4] (at 50.0 µM). For the same compound, the growth inhibition in assay [5] (setting [7]) is -8%; in assay [5] (setting [8]), 99% (active); in assay [5] (at 50.0 µM) it was 99.4% (active); in assay [6] (setting [7]), -19%; in assay [6] (setting [8]) it was 99% (active); in assay [6] (at 50.0 µM), 99.3% (active).

As for `COc1ccc(CCCCC(=O)O)cc1O`, the growth inhibition in assay [1] (setting [7]) is -155%; in assay [1] (setting [8]), -161%; in assay [1] (at 50.0 µM), 40.9%; in assay [2] (setting [7]), -52%; in assay [2] (setting [8]), -54%; in assay [2] (at 50.0 µM), 14.1%. For the same compound, the growth inhibition was -56% in assay [3] (setting [7]); -65% in assay [3] (setting [8]); 29.9% in assay [3] (at 50.0 µM); -57% in assay [4] (setting [7]); -55% in assay [4] (setting [8]); 61.9% in assay [4] (at 50.0 µM). For the same compound, the growth inhibition is -69% in assay [5] (setting [7]); -80% in assay [5] (setting [8]); 2.5% in assay [5] (at 50.0 µM); -117% in assay [6] (setting [7]); -117% in assay [6] (setting [8]); 28.4% in assay [6] (at 50.0 µM).

On to `CC(C)c1cccc(O)c1O`, for which the growth inhibition in assay [1] (setting [7]) is 7%; in assay [1] (setting [8]), 1%; in assay [1] (at 50.0 µM), 87.2% (active); in assay [2] (setting [7]), -7%; in assay [2] (setting [8]), 14%; in assay [2] (at 50.0 µM) it was 89.4% (active). In addition, the growth inhibition in assay [3] (setting [7]) was 9%; in assay [3] (setting [8]), 13%; in assay [3] (at 50.0 µM), 82.3% (active); in assay [4] (setting [7]), 23%; in assay [4] (setting [8]), 38%; in assay [4] (at 50.0 µM), 86.3% (active). Besides, the growth inhibition in assay [5] (setting [7]) was -1%; in assay [5] (setting [8]), 45%; in assay [5] (at 50.0 µM), 89.5% (active); in assay [6] (setting [7]), -1%; in assay [6] (setting [8]), 4%; in assay [6] (at 50.0 µM), 86.9% (active).
